Compound activity (PubChem BioAssay)
In the library only some 6.8% were active in any assay of this set; here they are far more common.
NS3h inh CB: blocks HCV NS3 helicase binding to DNA. NS3h Cy5-dT15 DNA binding, fluorescence polarization. inhibition, % at 100 µM. 16,000 tested, 1.6% active;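 active = inhibition above the average over every tested compound plus 3 SD, cut at about 40% in these data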
Cy5 interf NS3h: counter-screen for HCV NS3 helicase inhibitors: fluorescence interference. Cy5-dT15 DNA with NS3h; actives lie on both sides; signal over control mean, under 1 quenches. fluorescence interference ratio at 100 µM. 16,000 tested, 6% active;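 active = compound fluorescence over control fluorescence at most 0.8, a quencher, or at least a set upper limit, an enhancer; inactive = ratio between 0.8 and the set upper limit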
HCV NS3h conf: confirmation of hepatitis C virus NS3 helicase inhibitors; shares compounds with NS3h inh CB; NS3h binding to Cy5-dT15 DNA, fluorescence polarization; inhibition, % at 100 µM; 240 tested, 20% active; AID 720485;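 active = percent inhibition of 50% or more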
SSB-DNA FP CB: counter-screen for HCV NS3 helicase inhibitors: E. coli SSB binding; shares compounds with NS3h inh CB; inhibition, % at 100 µM; AID 720486; 240 tested, 40% active; E. coli SSB binding Cy5-dT15, fluorescence polarization;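 active = inhibition of at least 50%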;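 also: displacers lower Cy5 polarization so higher inhibition means more SSB displaced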
Target sequence (P0AGE0 whole entry, looked up): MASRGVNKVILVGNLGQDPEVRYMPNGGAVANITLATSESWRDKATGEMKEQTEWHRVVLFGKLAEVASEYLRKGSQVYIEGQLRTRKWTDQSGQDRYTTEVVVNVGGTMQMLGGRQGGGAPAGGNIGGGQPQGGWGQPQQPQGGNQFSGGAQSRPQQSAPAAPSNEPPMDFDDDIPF
Cy5 SSB fluor CB: Cy5 fluorescence interference in NS3h counter-screen. shares compounds with NS3h inh CB. Cy5-dT15/E. coli SSB fluorescence interference; actives lie on both sides. fluorescence interference ratio at 100 µM. 240 tested, 8% active;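 active = fluorescence interference ratio at or above 1.2, signal boosting, or at or below 0.8, signal quenching; inactive = ratio between 0.8 and 1.2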;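 also: ratio of compound well signal to mean negative control signal so 1 means no effect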
Cy5 fluor confirm: confirmation counter-screen for HCV NS3 helicase inhibitors: fluorescence interference | shares compounds with NS3h inh CB | Cy5-dT15 DNA/NS3h fluorescence interference counterscreen | fluorescence interference ratio at 100 µM, hits read low | 240 tested, 44% active | AID 720489;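 active = fluorescence interference ratio at or below 0.8 quencher or at or above a set limitenhancer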;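 also: ratio of compound fluorescence to mean of negative controls so 1 means no interference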
An asterisk follows results filed as active.

How did CCC1(CCC(C)C)C(=O)NC(=O)N(C(=O)c2ccc(F)cc2)C1=O (stereo not drawn) do in these assays?
NS3h inh CB: 6.4; Cy5 interf NS3h: 1.05

What do the screens show for `COc1ccc(C=C(C#N)C#N)c(OC)c1`?
NS3h inh CB: 6.4; Cy5 interf NS3h: 1.04

How did CC(C)Oc1ccc(Br)cc1C=C1C(=O)NC(=O)NC1=O do in these assays?
NS3h inh CB: 15.4; Cy5 interf NS3h: 1.07

How did O=C1NC(=O)C(=Cc2ccccc2OCc2ccccc2Cl)C(=O)N1 do in these assays?
NS3h inh CB: 56.0*; Cy5 interf NS3h: 0.584*; HCV NS3h conf: 24.5; SSB-DNA FP CB: 28.4; Cy5 SSB fluor CB: 0.925; Cy5 fluor confirm: 0.733*

What do the screens show for `O=C1CC(=O)N(c2ccc(Cl)c(Cl)c2)C(=S)N1`?
NS3h inh CB: 18.6; Cy5 interf NS3h: 0.619*

How did CCN1C(=O)C(=Cc2ccc(N(CC)CC)cc2)C(=O)N(CC)C1=S do in these assays?
NS3h inh CB: 54.6*; Cy5 interf NS3h: 1.98*; HCV NS3h conf: 28.8; SSB-DNA FP CB: 6.6; Cy5 SSB fluor CB: 1.18; Cy5 fluor confirm: 1.4*

How did O=[N+]([O-])c1ccc(N2CCNCC2)cc1NCCc1ccccc1 do in these assays?
NS3h inh CB: 9.7; Cy5 interf NS3h: 0.783*

How did Cc1cc(-c2ccc(C=C3C(=O)NC(=S)NC3=O)o2)cc([N+](=O)[O-])c1C do in these assays?
NS3h inh CB: 16.6; Cy5 interf NS3h: 0.927

What do the screens show for `O=C1NC(=S)N(c2ccc(Br)cc2)C(=O)/C1=C/c1ccc(-c2ccc(C(=O)O)cc2)o1`?
NS3h inh CB: 13.4; Cy5 interf NS3h: 1.02

What do the screens show for `C=CCn1c(C)c(C=C2C(=O)NC(=S)NC2=O)c2ccccc21`?
NS3h inh CB: 13.6; Cy5 interf NS3h: 0.998

What do the screens show for `Cc1ccc(N2C(=O)/C(=C/c3ccc(-c4ccc(C(=O)O)cc4)o3)C(=O)NC2=S)cc1`?
NS3h inh CB: 50.3*; Cy5 interf NS3h: 0.994; HCV NS3h conf: 44.6; SSB-DNA FP CB: 62.4*; Cy5 SSB fluor CB: 0.85; Cy5 fluor confirm: 0.93

Results for O=C1NC(=S)NC(=O)C1CCCC=C(Cl)Cl ?
NS3h inh CB: 29.2; Cy5 interf NS3h: 0.982; HCV NS3h conf: 28.8; SSB-DNA FP CB: 40.5; Cy5 SSB fluor CB: 0.949; Cy5 fluor confirm: 0.986

What do the screens show for `CCOc1cc(C=C2C(=O)NC(=S)NC2=O)ccc1OCc1c(C)no[n+]1[O-]`?
NS3h inh CB: -4.1; Cy5 interf NS3h: 1.02

What do the screens show for `CCN(CC)CCNC(=O)CN1CCCC1=O`?
NS3h inh CB: -7.4; Cy5 interf NS3h: 0.955

How did CN(C)c1ccc(C=C2C(=O)NC(=S)N(c3ccccc3F)C2=O)cc1 do in these assays?
NS3h inh CB: 34.5; Cy5 interf NS3h: 0.996

How did O=C1NC(=O)C(=Cc2ccc(-c3ccccc3C(=O)O)o2)C(=O)N1 do in these assays?
NS3h inh CB: 67.5*; Cy5 interf NS3h: 1.02; HCV NS3h conf: 54.2*; SSB-DNA FP CB: 24.8; Cy5 SSB fluor CB: 0.978; Cy5 fluor confirm: 0.98

How did O=[N+]([O-])c1ccc(NCCOc2cccc3ccccc23)c2ncccc12 do in these assays?
NS3h inh CB: 7.8; Cy5 interf NS3h: 0.752*

What do the screens show for `CSc1ccc(CN2CCN(Cc3ccc(Br)cc3)CC2)cc1`?
NS3h inh CB: -3.9; Cy5 interf NS3h: 1.01

What do the screens show for `COc1ccc(CCNCc2cccc(Br)c2)cc1OC`?
NS3h inh CB: -5.8; Cy5 interf NS3h: 1.1

What do the screens show for `Cc1ccc(-c2ccc(C=C3C(=O)NC(=S)NC3=O)o2)cc1[N+](=O)[O-]`?
NS3h inh CB: 41.8*; Cy5 interf NS3h: 0.925

Results for O=C(NC(Oc1ccccc1Br)C(Cl)(Cl)Cl)c1ccco1 (stereo not drawn) ?
NS3h inh CB: 6.7; Cy5 interf NS3h: 0.934

Results for CCOc1ccc(NC(=S)NC2CN3CCC2CC3)cc1 (stereo not drawn) ?
NS3h inh CB: -9.4; Cy5 interf NS3h: 0.992

How did O=C1NC(=O)N(Cc2ccccc2)C(=O)/C1=C/c1ccc2c(c1)OCO2 do in these assays?
NS3h inh CB: 8.0; Cy5 interf NS3h: 0.896

Results for O=C1NC(=O)C(=Cc2ccc(O)c(O)c2)C(=O)N1 ?
NS3h inh CB: 34.9; Cy5 interf NS3h: 0.965

How did O=C1NC(=O)C(=Cc2ccc(-c3cc([N+](=O)[O-])ccc3O)o2)C(=O)N1 do in these assays?
NS3h inh CB: 185.2*; Cy5 interf NS3h: 1.7*; HCV NS3h conf: 100.0*; SSB-DNA FP CB: 100.0*; Cy5 SSB fluor CB: 0.905; Cy5 fluor confirm: 1.19

Results for CCOC(=O)C(P(=O)(OCC)OCC)P(=S)(c1ccccc1)c1ccccc1 (stereo not drawn) ?
NS3h inh CB: -18.5; Cy5 interf NS3h: 1.01

What do the screens show for `O=C(CNS(=O)(=O)c1ccccc1)Nc1ccc(Br)cc1C(=O)c1ccccc1`?
NS3h inh CB: 30.8; Cy5 interf NS3h: 0.998

How did Cc1cc(OCc2ccc(F)cc2)c2c3c(c(=O)oc2c1)CCC3 do in these assays?
NS3h inh CB: 4.5; Cy5 interf NS3h: 1.12

What do the screens show for `COC(=O)c1ccc(-c2ccc(C=C3C(=O)NC(=S)NC3=O)o2)cc1`?
NS3h inh CB: 18.5; Cy5 interf NS3h: 1.06

Results for Cc1cc(OCC(N)=O)c2c3c(c(=O)oc2c1)CCC3 ?
NS3h inh CB: 15.5; Cy5 interf NS3h: 1.16

How did Cc1ccc(N2C(=O)CC(=O)NC2=S)cc1 do in these assays?
NS3h inh CB: 3.1; Cy5 interf NS3h: 1.04

How did CCCCOC(=O)COc1cc(C)cc2oc(=O)c3c(c12)CCC3 do in these assays?
NS3h inh CB: 53.6*; Cy5 interf NS3h: 1.11; HCV NS3h conf: -3.0; SSB-DNA FP CB: 7.8; Cy5 SSB fluor CB: 0.963; Cy5 fluor confirm: 0.934

How did COc1ccc(CN2CCN(Cc3cccc(Br)c3)CC2)cc1Br do in these assays?
NS3h inh CB: -1.0; Cy5 interf NS3h: 1

How did Cc1ccc(N2C(=O)NC(=O)/C(=C/c3ccc(-c4cccc(C(=O)O)c4)o3)C2=O)cc1 do in these assays?
NS3h inh CB: 50.2*; Cy5 interf NS3h: 1.06; HCV NS3h conf: 89.1*; SSB-DNA FP CB: 69.7*; Cy5 SSB fluor CB: 0.845; Cy5 fluor confirm: 0.902

How did Cc1ccc(C2c3c(c4ccccc4oc3=O)Oc3c2c(=O)oc2ccccc32)cc1 do in these assays?
NS3h inh CB: 2.2; Cy5 interf NS3h: 1.04

Results for CN1C(=O)C(=Cc2ccc(-c3cccc(C(=O)O)c3)o2)C(=O)N(C)C1=O ?
NS3h inh CB: 31.7; Cy5 interf NS3h: 0.972
